Measured values taken from PubChem BioAssay (Tox21).
Inconclusive results are not listed. Calls of active or inactive are those of the source. Unless noted, calls come from the whole dose curve.

Tests used:
[1] = Nuclear factor erythroid 2-related factor 2/antioxidant responsive element (Nrf2/ARE) small molecule agonists: luciferase reporter gene qHTS assay in human keratinocytes (AID 1919969); note: nearly all actives have a fitted effect of over 35% in size; note: potency is the fitted concentration of half-maximal effect
[2] = target: Gonadotropin-releasing hormone receptor (Homo sapiens) (UniProt P30968); assay: Human gonadotropin-releasing hormone receptor (GnRHR) small molecule agonists, calcium flux assay in GnRHR-HEK293 cells (AID 1920063); note: nearly all actives have a fitted effect of over 35% in size
Gonadotropin-releasing hormone receptor (Homo sapiens), sequence (P30968 whole entry, looked up): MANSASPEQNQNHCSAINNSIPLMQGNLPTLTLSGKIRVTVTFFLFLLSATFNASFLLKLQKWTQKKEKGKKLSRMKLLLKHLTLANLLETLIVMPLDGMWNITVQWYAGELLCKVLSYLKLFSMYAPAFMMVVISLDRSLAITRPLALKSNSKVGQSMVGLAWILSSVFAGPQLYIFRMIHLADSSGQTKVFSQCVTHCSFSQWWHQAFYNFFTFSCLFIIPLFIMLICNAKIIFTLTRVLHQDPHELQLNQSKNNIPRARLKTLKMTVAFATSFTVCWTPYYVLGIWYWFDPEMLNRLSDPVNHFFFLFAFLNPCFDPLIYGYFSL
Outline: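 We seeded human GnRHR-expressing HEK293 cells for 18 hours, loaded them with calcium dye for an hour at 37 C, added test compounds, and recorded fluorescence intensity kinetically for three minutes.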

[3] = target: KiSS-1 receptor (Homo sapiens) (UniProt Q969F8); assay: Human kisspeptin (KISS1R) small molecule agonists, calcium flux assay in KISS1R-HEK293 cells (AID 1920064; active = well fitted activation curve with a large enough effect in the repeat runs)
KiSS-1 receptor (Homo sapiens), sequence (Q969F8 whole entry, looked up): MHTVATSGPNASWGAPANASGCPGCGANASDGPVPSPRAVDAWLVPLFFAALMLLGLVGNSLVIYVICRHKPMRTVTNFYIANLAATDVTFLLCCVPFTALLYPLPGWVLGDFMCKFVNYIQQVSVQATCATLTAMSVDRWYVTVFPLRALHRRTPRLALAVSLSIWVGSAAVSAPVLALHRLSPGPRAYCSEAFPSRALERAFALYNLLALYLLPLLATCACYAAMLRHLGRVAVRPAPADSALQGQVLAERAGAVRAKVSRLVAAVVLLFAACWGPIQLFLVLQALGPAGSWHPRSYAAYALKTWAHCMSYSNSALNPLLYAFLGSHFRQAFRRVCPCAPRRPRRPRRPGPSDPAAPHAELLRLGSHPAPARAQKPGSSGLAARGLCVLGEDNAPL
Outline: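 Kinetic calcium assay, 1 s sampling over 3 min at Ex/Em 480/540, in HEK293 cells engineered with human KISS1R; compounds delivered in DMSO after 1 h dye loading.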

[4] = G protein-coupled receptor (GPCR) small molecule agonists, calcium flux assay: HEK293 wild type cell line counter screen (AID 1920065)
Outline: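 Calcium-sensitive dye, loaded 1 h at 37 C into cells cultured 18 h, reports compound-evoked calcium release as fluorescence (Ex/Em 480/540), measured over 3 min. Agonist mode; 15-point titrations, triplicate.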

[5] = p53 small molecule agonists, cell-based qHTS assay with human liver microsomes (AID 1963577);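 note: p53 response element beta-lactamase reporter cells with liver microsomes plus NADPH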
Outline: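 HLM-supplemented p53RE-bla reporter assay: 16 h compound exposure at 37 C, microsomes and NADPH each 0.5 mg/mL final, read by fluorescence intensity.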

[6] = p53 small molecule agonists, cell-based qHTS assay with rat liver microsomes (AID 1963578)
Outline: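 Quantitative HTS of the Tox21 10K library: p53RE-bla cells, rat liver microsomes plus NADPH at 0.5 mg/mL final each, 16 h at 37 C, beta-lactamase fluorescence detection.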

[7] = p53 small molecule agonists, cell-based qHTS assay with human liver microsomes: qHTS cell viability counter screen (AID 1963579); note: nearly all actives have a fitted effect of over 45% in size
Outline: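 Viability of p53RE-bla cells is measured as CellTiter-Glo luminescence following a 16 h, 37 C incubation with compound, liver microsomes from human donors and NADPH.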

[8] = p53 small molecule agonists, cell-based qHTS assay with rat liver microsomes: qHTS cell viability counter screen (AID 1963580); note: nearly all actives have a fitted effect of over 45% in size
Outline: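 In HCT-116 cells carrying a p53 response element-bla reporter, compounds were metabolically activated in situ by rat liver microsomes with NADPH over 16 h. Cell ATP content then served as the cytotoxicity measure.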

[9] = p53 small molecule agonists, cell-based qHTS assay (AID 1963582; active = well fitted activation curve with a large enough effect in the signal ratio in the repeat runs, not every such curve was filed as active; the % refers to the signal ratio)
Outline: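 In this cell-based concentration-response screen, a p53 response element drives beta-lactamase; cells received DMSO-borne compounds after 5 h culture and were incubated a further 16 h before FRET substrate development.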

[10] = target: 5-hydroxytryptamine receptor 2A (Homo sapiens) (UniProt P28223); assay: 5-hydroxytryptamine receptor 2A (HTR2A) small molecule antagonists, cell-based qHTS assay (AID 1963586); note: nearly all actives have a fitted effect of over 45% in size
5-hydroxytryptamine receptor 2A (Homo sapiens), sequence (P28223 whole entry, looked up): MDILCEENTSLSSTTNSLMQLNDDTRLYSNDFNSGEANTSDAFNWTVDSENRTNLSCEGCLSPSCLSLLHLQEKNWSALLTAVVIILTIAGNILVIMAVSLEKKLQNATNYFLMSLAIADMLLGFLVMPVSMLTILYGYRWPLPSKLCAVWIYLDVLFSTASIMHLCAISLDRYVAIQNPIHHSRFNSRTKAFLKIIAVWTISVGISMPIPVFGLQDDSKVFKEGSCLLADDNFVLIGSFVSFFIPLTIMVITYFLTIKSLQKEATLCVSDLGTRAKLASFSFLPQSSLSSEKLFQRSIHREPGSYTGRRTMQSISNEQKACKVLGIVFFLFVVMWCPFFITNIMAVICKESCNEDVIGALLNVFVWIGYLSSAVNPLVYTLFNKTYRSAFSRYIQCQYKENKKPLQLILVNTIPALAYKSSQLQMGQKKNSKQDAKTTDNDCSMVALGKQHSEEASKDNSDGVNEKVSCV
Outline: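 Antagonist-mode intracellular calcium assay: DOI (4 nM) added after 5 min compound pre-incubation at room temperature to dye-loaded HTR2A-CHO cells. Fluorescence followed for 3 min, sampled every second.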

[11] = target: 5-hydroxytryptamine receptor 2A (Homo sapiens) (UniProt P28223); assay: 5-hydroxytryptamine receptor 2A (HTR2A) small molecule agonists, cell-based qHTS assay (AID 1963587); note: nearly all actives have a fitted effect of over 30% in size
Outline: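 HTR2A-CHO cells, plated 18 h at 37 C/5% CO2, dye-loaded 1 h at 37 C; compounds in DMSO added by pin tool (agonist mode). Intracellular calcium flux read as kinetic fluorescence on FDSS over 2 min at 1 s intervals.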

[12] = target: Muscarinic acetylcholine receptor M1 (Homo sapiens) (UniProt P11229); assay: Cholinergic receptor muscarinic 1 (CHRM1) small molecule antagonists, cell-based qHTS assay (AID 1963588); note: nearly all actives have a fitted effect of over 40% in size
Muscarinic acetylcholine receptor M1 (Homo sapiens), sequence (P11229 whole entry, looked up): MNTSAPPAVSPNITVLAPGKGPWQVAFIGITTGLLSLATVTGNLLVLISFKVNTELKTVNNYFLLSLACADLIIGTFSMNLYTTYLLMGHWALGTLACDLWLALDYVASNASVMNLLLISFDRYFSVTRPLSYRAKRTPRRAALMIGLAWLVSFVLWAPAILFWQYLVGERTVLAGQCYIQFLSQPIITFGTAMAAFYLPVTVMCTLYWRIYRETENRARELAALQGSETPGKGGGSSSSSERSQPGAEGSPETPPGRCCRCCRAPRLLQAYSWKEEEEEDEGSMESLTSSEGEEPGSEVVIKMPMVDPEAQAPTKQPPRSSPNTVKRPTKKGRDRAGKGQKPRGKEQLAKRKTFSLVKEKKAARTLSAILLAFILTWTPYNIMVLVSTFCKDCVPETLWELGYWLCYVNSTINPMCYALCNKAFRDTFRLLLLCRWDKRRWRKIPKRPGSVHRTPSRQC
Outline: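 CHRM1-CHO calcium-flux assay, antagonist mode. Cells were seeded 18 h, dye-loaded 1 h at 37 C and given compound for 5 min at RT, then acetylcholine was added at 50nM. FDSS fluorescence was read 3 min; 15 concentrations, three runs.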

[13] = target: Muscarinic acetylcholine receptor M1 (Homo sapiens) (UniProt P11229); assay: Cholinergic receptor muscarinic 1 (CHRM1) small molecule agonists, cell-based qHTS assay (AID 1963589); note: nearly all actives have a fitted effect of over 35% in size
Outline: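 Measures agonist-induced intracellular calcium rise. Stable human CHRM1 CHO line, 1 h dye load at 37 C, compounds from DMSO, kinetic fluorescence read.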

[14] = cAMP Responsive Elements (CRE) small molecule agonists, cell-based qHTS assay (AID 1963590)
Outline: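 A CRE-responsive beta-lactamase reporter in HEK 293T cells was used. Treatment ran 3 h at 37 C; detection used LiveBLAzer B/G FRET substrate for 2 h at room temperature.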

[15] = cAMP Responsive Elements (CRE) small molecule antagonists, cell-based qHTS assay (AID 1963591; active = well fitted inhibition curve with a large enough effect in the signal ratio in the repeat runs, not every such curve was filed as active; the % refers to the signal ratio)
Outline: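 HEK293T cells carrying a CRE-driven beta-lactamase reporter receive compound and NKH477 (0.25 uM final) for 3 h. Fluorescence from LiveBLAzer B/G FRET substrate is read after 2 h at room temperature.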

[16] = target: Beta-2 adrenergic receptor (Homo sapiens) (UniProt P07550); assay: Adrenergic beta2 receptor (ADRB2) small molecule antagonists, cell-based qHTS assay (AID 1963592); note: series mostly up to about 92 µM; nearly all actives have a fitted effect of over 50% in size
Beta-2 adrenergic receptor (Homo sapiens), sequence (P07550 whole entry, looked up): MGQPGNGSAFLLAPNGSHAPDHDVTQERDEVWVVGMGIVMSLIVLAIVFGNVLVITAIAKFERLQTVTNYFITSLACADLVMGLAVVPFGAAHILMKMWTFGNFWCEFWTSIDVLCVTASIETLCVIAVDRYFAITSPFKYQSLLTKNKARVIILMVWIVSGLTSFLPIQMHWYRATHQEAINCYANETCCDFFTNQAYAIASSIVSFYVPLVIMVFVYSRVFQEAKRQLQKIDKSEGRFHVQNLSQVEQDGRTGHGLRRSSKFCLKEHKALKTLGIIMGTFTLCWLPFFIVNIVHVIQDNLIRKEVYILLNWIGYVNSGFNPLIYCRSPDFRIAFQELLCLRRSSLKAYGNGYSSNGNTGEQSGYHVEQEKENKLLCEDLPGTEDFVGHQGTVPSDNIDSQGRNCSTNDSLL
Outline: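 Cells (CHO, stable ADRB2 overexpression) incubated 18-20hr at 37C; compounds added from DMSO; agonist mix (1nM isoproterenol, 100uM IBMX, 25uM Ro-20-1724) added; 0.5hr RT; d2-cAMP and anti-cAMP-cryptate added; 1hr RT; 665/615 nm read.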

[17] = target: Beta-2 adrenergic receptor (Homo sapiens) (UniProt P07550); assay: Adrenergic beta2 receptor (ADRB2) small molecule agonists, cell-based qHTS assay (AID 1963593);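 note: CHO cells stably overexpressing human ADRB2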
Outline: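 CHO cells stably over-expressing ADRB2 were plated overnight at 37C, then dosed with compounds plus a stimulation mix containing 100uM IBMX and 25uM Ro-20-1724 for 0.5hr at room temperature. cAMP was measured by HTRF competition, 1hr.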

[18] = target: D(2) dopamine receptor (Homo sapiens) (UniProt P14416); assay: Dopamine D2 receptor (DRD2) small molecule agonists, cell-based qHTS assay (AID 1963594); note: nearly all actives have a fitted effect of over 35% in size
D(2) dopamine receptor (Homo sapiens), sequence (P14416 whole entry, looked up): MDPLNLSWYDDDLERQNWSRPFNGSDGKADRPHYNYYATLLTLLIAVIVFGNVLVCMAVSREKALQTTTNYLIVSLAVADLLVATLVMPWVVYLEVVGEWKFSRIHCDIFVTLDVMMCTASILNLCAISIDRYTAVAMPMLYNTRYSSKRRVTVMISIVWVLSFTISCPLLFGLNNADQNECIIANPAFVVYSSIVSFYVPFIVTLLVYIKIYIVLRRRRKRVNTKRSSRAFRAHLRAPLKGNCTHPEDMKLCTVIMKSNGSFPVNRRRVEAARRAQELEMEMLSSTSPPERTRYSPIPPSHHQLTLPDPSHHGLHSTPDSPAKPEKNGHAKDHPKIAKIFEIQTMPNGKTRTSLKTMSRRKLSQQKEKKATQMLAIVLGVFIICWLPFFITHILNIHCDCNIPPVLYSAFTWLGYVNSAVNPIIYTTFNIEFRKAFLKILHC
Outline: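 HEK293 cells stably expressing DRD2 were cultured 24 h at 37 C, then given Ro20-1724 (0.1 mM final) and compounds for 10 min at room temperature. NKH477 (200nM) was then added for 30 min. cAMP was read by HTRF.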

[19] = target: D(2) dopamine receptor (Homo sapiens) (UniProt P14416); assay: Dopamine D2 receptor (DRD2) small molecule antagonists, cell-based qHTS assay (AID 1963595; active = well fitted inhibition curve with a large enough effect in the signal ratio in the repeat runs, with a control signal flat; the % refers to the signal ratio)
Outline: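 HEK293 cells stably expressing DRD2, preincubated with 0.1 mM Ro20-1724 and compounds 10 min, were stimulated with 200 nM NKH477 plus 12 nM quinpirole for 30 min at room temperature; cAMP measured by HTRF (665/620 nm).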

[20] = p53 small molecule agonists, cell-based qHTS assay: qHTS cell viability counter screen (AID 1963581); note: nearly all actives have a fitted effect of over 45% in size
Outline: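 Following 5 h attachment, HCT-116 p53RE-bla cells took up compound for 16 h at 37 C; the reporter was read with B/G FRET substrate (2 h RT), and viability then via CellTiter-Glo ATP luminescence.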

Measured: Potency

CCCCCCCCCCCC(C)=O
not listed: [20]
inactive: all other assays above

FC(F)(F)C(F)(F)C(F)(F)C(F)(F)CCI
not listed: [9] | [20]
inactive: all other assays above

CN1C(C)(C)CCCC1(C)C
not listed: [17] | [18] | [20]
inactive: all other assays above

Oc1c(Br)cc(Br)c2cccnc12
active: [1] 841 nM
not listed: [14] | [17] | [20]
inactive: all other assays above

C[N+]1(C)[C@@H]2CC(OC(=O)[C@H](CO)c3ccccc3)C[C@H]1[C@@H]1O[C@@H]12 (some centres undefined)
not listed: [10] | [11] | [12] | [13] | [17]
inactive: all other assays above

CC(C)(O)c1ccccc1
not listed: [17] | [20]
inactive: all other assays above
